Shown are actives, neighbours in structure and some others; about 17% of the full set was active somewhere.
TDP1 cell CPT: growth inhibition of DT40 Tdp1-/-;hTDP1 cells with camptothecin (screen for TDP1 inhibitors) | chicken DT40 Tdp1-/-;hTDP1 cells + 20 nM CPT, ATP luminescence, 48 h | Potency, µM (series often up to 46.2 µM), inactives show at the highest dose activity change, negative = growth inhibition, hits mostly inhibitors | 12% of 420,000 active; also: % is scaled to controls: 0 for no effect and ±100 for the full control effect; nearly all actives have a fitted effect of over 55% in size
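Cell growth measured by CellTiter-Glo luminescence after a minimum 48 h, 37 C compound exposure with 20 nM CPT in Tdp1-knockout DT40 cells stably expressing hTDP1, seeded 400/well; qHTS titration format.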
HT1080-NT tox: kills 2HG-producing HT-1080-NT fibrosarcoma cells; 1.6% of 360,000 active; Potency, µM (titrated, usually from 46.1 µM), for inactives: top-dose activity, negative = less viability, actives largely listed as cytotoxic; HT-1080-NT fibrosarcoma viability, CellTiter-Glo ATP luminescence, 48 h;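 also: NT is the 2HG producing partner of a matched IDH1 knockdown line; 0% = DMSO-treated cells and -100% = media-only wells without cells; nearly all actives have a fitted effect of over 55% in size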
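HT-1080-NT; 750 cells/well; 5% FBS RPMI; 48 h compound, 37 degrees C; CellTiter-Glo luminescence; curve fitting and curve-class assignment.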
HT1080 IDH1KD tx: toxicity to HT-1080 IDH1 knockdown cells (counter line) | HT-1080 IDH1 knockdown viability, ATP luminescence, 48 h | Potency, µM (doses to about 46.1 µM), for the others: at the top dose activity, negative = toxicity, actives largely listed as cytotoxic | 2% of 360,000 active | AID 686971;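 also: 0% = DMSO wells and -100% = cell-free medium wells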
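HT-1080-IDH1KD cells (IDH1 knocked down), 750/well in RPMI with 5% FBS, treated with compound 48 h at 37 degrees C. Viability by CellTiter-Glo luminescence, normalised to DMSO and no-cell wells; concentration-response curves classed.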
HepG2 tox: counter-screen for TGF-b inhibitors: cytotoxicity in HepG2 cells; HepG2 CAGA-GFP viability, ATP luminescence, 18 h; Potency, µM (highest dose often 46.1 µM), for the others: at the top dose activity change, negative = cytotoxicity, hits mostly cytotoxic; 0.76% of 410,000 active; AID 588856
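HepG2 CAGA-GFP cells (1000/well, DMEM with 1% FBS) received compound, then TGF-beta at 500 pg/mL final, and were incubated 18 hours at 37 degrees C. Viability was read by CellTiter-Glo luminescence. Media-only wells were set as complete cell-killing and DMSO as no toxicity.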
DT40 TDP1 no CPT: qHTS for Inhibitors of human tyrosyl-DNA phosphodiesterase 1 (TDP1): qHTS in cells in absence of CPT | DT40 Tdp1-/- hTDP1 cells, no CPT, ATP luminescence, 48 h | Potency, µM (doses to about 46.2 µM), without a hit: at the top dose activity change, negative = growth inhibition, actives largely listed as inhibitors | 15% of 420,000 active; also: % is scaled to controls: 0 for no effect and ±100 for the full control effect; nearly all actives have a fitted effect of over 55% in size
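Camptothecin absent (DMSO only). Human TDP1-complemented DT40 knockout cells, 400 cells/well, 37 °C for minimum 48 hr; ATP measured via CellTiter-Glo, 30 min dark incubation, luminescence.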
TGFb SMAD3 inh: TGF-b pathway inhibition | HepG2 CAGA-GFP TGF-b/SMAD3 reporter, GFP fluorescence, 18 h; TGF-beta stimulated, 500 pg/mL final | Potency, µM (titrated, usually from 46.1 µM), for inactives: top-dose activity, negative = inhibition, usual class: inhibitors | 1.2% of 410,000 active | AID 588855; also: % is scaled to controls: 0 for no effect and ±100 for the full control effect; nearly all actives have a fitted effect of over 65% in size
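Read-out: total well GFP (ex488/em500-530) summed from mean per-cell fluorescence. Cells: HEPG2 CAGA-GFP, 1% FBS DMEM, 18 h at 37 degrees C with 500 pg/mL final TGF-beta. Unstimulated wells served as the full-inhibition control; stimulated DMSO wells = 0%.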
* = called active by the depositor; [ ] = dose if it differs, or a comment. Calls follow the shape of the dose curve; as a rule, active = well fitted curve in the direction sought with a large enough effect; inconclusive = small, poorly fitted or top-dose-only effect, or another doubt; inactive = no such curve, though single readings can be large; an effect the other way counts as inactive or inconclusive. Potency is read from the fitted curve at half-maximal effect.

Screening O=c1cc(-c2ccccc2Cl)oc2cc(O)cc(O)c12 returned TDP1 cell CPT 2%, HT1080-NT tox -3%, HT1080 IDH1KD tx 8%, HepG2 tox -18%, DT40 TDP1 no CPT -27% and TGFb SMAD3 inh -21%.
For Cn1ncc(Cl)c1C(=O)Nc1nc2ccc(Cl)cc2s1 the results were TDP1 cell CPT 16µM*, HT1080-NT tox -5%, HT1080 IDH1KD tx -3%, HepG2 tox -30%, DT40 TDP1 no CPT 23µM* and TGFb SMAD3 inh inconclusive.
`O=C(OCc1cc(=O)n2nc(-c3cccs3)sc2n1)c1ccccc1` gave TDP1 cell CPT 7%, HepG2 tox -4%, DT40 TDP1 no CPT -17% and TGFb SMAD3 inh -13%.
For CCC[C@@H]1C=C(C(=O)OCC)[C@H](c2ccccc2)N1S(=O)(=O)c1ccc(C)cc1 the results were TDP1 cell CPT 5.2µM*, HT1080-NT tox -10%, HT1080 IDH1KD tx -23%, HepG2 tox -21%, DT40 TDP1 no CPT 5.2µM* and TGFb SMAD3 inh inconclusive.
Screening C=CCOc1cccc(/C=C2\C(=O)N(Cc3ccc(C)cc3)C(C)=C2C(=O)OC)c1 returned TDP1 cell CPT inconclusive, HT1080-NT tox -19%, HT1080 IDH1KD tx -16%, HepG2 tox -31%, DT40 TDP1 no CPT 23µM* and TGFb SMAD3 inh inconclusive.
`c1ccc2c(N3CCOCC3)nc(-c3ccoc3)nc2c1` gave TDP1 cell CPT inconclusive and DT40 TDP1 no CPT -16%.
For CCC(CC)C(=O)N=C1SC2CS(=O)(=O)CC2N1CCc1ccc(OC)cc1 (configuration not stated) the results were TDP1 cell CPT -17%, HT1080-NT tox -13%, HT1080 IDH1KD tx inconclusive, HepG2 tox -9%, DT40 TDP1 no CPT inconclusive and TGFb SMAD3 inh -27%.
For COc1cc(C(=O)NCCCNc2nc3cc(C)cc(C)c3cc2C#N)cc(OC)c1OC the results were TDP1 cell CPT inconclusive, HT1080-NT tox 3%, HT1080 IDH1KD tx 0%, HepG2 tox -6%, DT40 TDP1 no CPT inconclusive and TGFb SMAD3 inh 1%.
`COc1nc(NCCc2ccc(OC)c(OC)c2)nc(OC)n1` gave TDP1 cell CPT -1%, HT1080-NT tox 6%, HT1080 IDH1KD tx 0%, HepG2 tox 4%, DT40 TDP1 no CPT -6% and TGFb SMAD3 inh 7%.
Screening CCOc1ccc(S(=O)(=O)NC2=NCCCCC2)cc1 returned TDP1 cell CPT 0%, HT1080-NT tox 6%, HT1080 IDH1KD tx 0%, HepG2 tox -2%, DT40 TDP1 no CPT inconclusive and TGFb SMAD3 inh 2%.
For Cc1ccc(C(=O)NCC(=O)OCC(=O)c2ccc3ccccc3c2)cc1 the results were TDP1 cell CPT -14%, HepG2 tox -2%, DT40 TDP1 no CPT -15% and TGFb SMAD3 inh -3%.
COC(=O)c1cc(S(=O)(=O)Nc2cccc(-c3cnco3)c2)oc1C was read as TDP1 cell CPT -8%, HT1080-NT tox 0%, HT1080 IDH1KD tx 0%, HepG2 tox -16%, DT40 TDP1 no CPT 13% and TGFb SMAD3 inh 2%.
For N=c1n(Cc2ccc(Cl)cc2)c2ccccc2n1CC(O)COc1ccccc1 (configuration not stated) the results were TDP1 cell CPT inconclusive, HT1080-NT tox 21µM*, HT1080 IDH1KD tx 15µM*, HepG2 tox -167%, DT40 TDP1 no CPT 8.2µM* and TGFb SMAD3 inh inconclusive.
Cc1c(CN(C)C)c2c(n1Cc1ccccc1)C(=O)c1ccc(Br)cc1-2 was read as TDP1 cell CPT inconclusive, HT1080-NT tox 18µM*, HT1080 IDH1KD tx inconclusive, HepG2 tox 18µM*, DT40 TDP1 no CPT inconclusive and TGFb SMAD3 inh inconclusive.
Screening CCOC(=O)CN(C(=O)CSc1nnc(-c2cccc(OC)c2)o1)c1ccc(F)cc1 returned TDP1 cell CPT inconclusive, HT1080-NT tox -20%, HT1080 IDH1KD tx -9%, HepG2 tox -22%, DT40 TDP1 no CPT 16µM* and TGFb SMAD3 inh -3%.
For CC(C)c1ccc(-c2c(C#N)c(N)nc(SCC(=O)N3CCCCCC3)c2C#N)cc1 the results were TDP1 cell CPT -16%, HT1080-NT tox -4%, HT1080 IDH1KD tx -9%, HepG2 tox -9%, DT40 TDP1 no CPT -18% and TGFb SMAD3 inh -18%.
For COCCn1c(=O)c(-c2ccc(F)cc2)nc2cncnc21 the results were TDP1 cell CPT 1% and DT40 TDP1 no CPT -16%.
COc1ccc(C2CC(=O)Oc3cc(C)c(Cl)c(C)c32)cc1 (configuration not stated) was read as TDP1 cell CPT inconclusive, HT1080-NT tox -19%, HT1080 IDH1KD tx inconclusive, HepG2 tox -8%, DT40 TDP1 no CPT inconclusive and TGFb SMAD3 inh -15%.
For CSc1nnc(-c2sc3cc(Cl)ccc3c2Cl)n1C the results were TDP1 cell CPT inconclusive, HT1080-NT tox 0%, HT1080 IDH1KD tx 2%, HepG2 tox 1%, DT40 TDP1 no CPT 26µM* and TGFb SMAD3 inh 1%.
Screening Cn1nc(C(=O)NC2CCC(O)CC2)c2ccccc2c1=O (configuration not stated) returned TDP1 cell CPT 1%, HT1080-NT tox 1%[9.24 µM], HT1080 IDH1KD tx 2%, HepG2 tox 1%, DT40 TDP1 no CPT 6% and TGFb SMAD3 inh 0%.
`O=C(/C=C/c1ccc2ccccc2n1)N1CCN(S(=O)(=O)c2ccccc2F)CC1` gave TDP1 cell CPT 23µM*, HT1080-NT tox -12%, HT1080 IDH1KD tx -21%, HepG2 tox -9%, DT40 TDP1 no CPT 18µM* and TGFb SMAD3 inh inconclusive.
Screening O=C(Nc1ccc(Br)c(Br)c1)C1CCCO1 (configuration not stated) returned TDP1 cell CPT -8%, HT1080-NT tox 19%, HT1080 IDH1KD tx 22%, HepG2 tox -8%, DT40 TDP1 no CPT -8% and TGFb SMAD3 inh 3%.
Cn1c(=O)c(C(=O)NC2CCCCCC2)c(O)c2ccccc21 was read as TDP1 cell CPT -6%, HT1080-NT tox 7%, HT1080 IDH1KD tx 4%, HepG2 tox -7%, DT40 TDP1 no CPT -17% and TGFb SMAD3 inh 16%.

From PubChem
